This is an account of results in ChEMBL document CHEMBL1961873, “Compounds: GSK PKIS; Assays: Nanosyn kinase panel” (2012).

Broadly, the inhibition is the change of the read-out against control, counted positive when it falls.

For test [1], the target named is Serine/threonine-protein kinase MARK2 (Homo sapiens) (UniProt Q7KZI7). Conditions: at 1 µM.
In test [2] the target is PAS domain-containing serine/threonine-protein kinase (Homo sapiens) (UniProt Q96RG2). Conditions: at 0.1 µM.
Test [3] has the same target. The note with it: at 1 µM.
Test [4] concerns the target Phosphorylase b kinase gamma catalytic chain, skeletal muscle/heart isoform (Homo sapiens) (UniProt Q16816). Conditions: at 0.1 µM.
The target is the same in test [5]. Conditions: at 1 µM.
For test [6], the target named is T1, Phosphorylase b kinase gamma catalytic chain, liver/testis isoform (Homo sapiens) (UniProt P15735).
T1 sequence (whole entry): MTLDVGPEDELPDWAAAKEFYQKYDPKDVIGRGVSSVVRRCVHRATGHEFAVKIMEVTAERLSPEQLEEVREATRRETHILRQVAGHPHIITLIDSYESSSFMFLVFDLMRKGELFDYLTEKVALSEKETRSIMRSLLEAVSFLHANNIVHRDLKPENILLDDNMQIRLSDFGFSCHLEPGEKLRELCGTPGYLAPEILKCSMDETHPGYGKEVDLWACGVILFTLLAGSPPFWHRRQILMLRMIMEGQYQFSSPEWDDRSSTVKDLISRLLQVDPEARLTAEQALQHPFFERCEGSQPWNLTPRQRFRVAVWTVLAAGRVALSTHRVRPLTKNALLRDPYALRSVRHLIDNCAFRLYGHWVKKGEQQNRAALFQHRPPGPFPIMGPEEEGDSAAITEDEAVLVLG
The note with it: at 0.1 µM.

In test [7] the target is T1, Phosphorylase b kinase gamma catalytic chain, liver/testis isoform (Homo sapiens). Conditions: at 1 µM.
Test [8] addresses Serine/threonine-protein kinase pim-1 (Homo sapiens) (UniProt P11309). Conditions: at 0.1 µM.
The target is the same in test [9]. The note with it: at 1 µM.
Test [10] has as its target Serine/threonine-protein kinase pim-2 (Homo sapiens) (UniProt Q9P1W9). The note with it: at 0.1 µM.
For test [11] the target is unchanged. The note with it: at 1 µM.
Test [12] concerns the target Serine/threonine-protein kinase pim-3 (Homo sapiens) (UniProt Q86V86). The note with it: at 0.1 µM.
Test [13] has the same target. Conditions: at 1 µM.
The target in test [14] is T2, MAP kinase-activated protein kinase 5 (Homo sapiens) (UniProt Q8IW41).
T2 sequence (whole entry): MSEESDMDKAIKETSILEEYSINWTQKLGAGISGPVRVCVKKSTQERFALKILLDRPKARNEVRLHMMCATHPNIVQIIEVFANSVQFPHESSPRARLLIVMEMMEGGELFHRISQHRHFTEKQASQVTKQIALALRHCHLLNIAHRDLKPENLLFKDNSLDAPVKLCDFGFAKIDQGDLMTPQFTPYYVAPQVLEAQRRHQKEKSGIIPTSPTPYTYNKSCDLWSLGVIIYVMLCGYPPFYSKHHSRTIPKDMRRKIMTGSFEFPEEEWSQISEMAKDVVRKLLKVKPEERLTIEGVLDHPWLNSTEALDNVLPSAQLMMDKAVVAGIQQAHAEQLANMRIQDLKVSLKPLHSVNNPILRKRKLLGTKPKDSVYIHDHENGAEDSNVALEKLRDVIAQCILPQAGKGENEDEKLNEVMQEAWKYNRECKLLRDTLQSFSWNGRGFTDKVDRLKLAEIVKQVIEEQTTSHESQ
The note with it: at 0.1 µM.

Test [15] has as its target T2, MAP kinase-activated protein kinase 5 (Homo sapiens). Conditions: at 1 µM.
For test [16], the target named is Serine/threonine-protein kinase SIK1 (Homo sapiens) (UniProt P57059). The note with it: at 0.1 µM.
Test [17] shares this target. The note with it: at 1 µM.
In test [18] the target is Serine/threonine-protein kinase SIK2 (Homo sapiens) (UniProt Q9H0K1). Conditions: at 0.1 µM.
Serine/threonine-protein kinase SIK2 (Homo sapiens), sequence (Q9H0K1 whole entry, looked up): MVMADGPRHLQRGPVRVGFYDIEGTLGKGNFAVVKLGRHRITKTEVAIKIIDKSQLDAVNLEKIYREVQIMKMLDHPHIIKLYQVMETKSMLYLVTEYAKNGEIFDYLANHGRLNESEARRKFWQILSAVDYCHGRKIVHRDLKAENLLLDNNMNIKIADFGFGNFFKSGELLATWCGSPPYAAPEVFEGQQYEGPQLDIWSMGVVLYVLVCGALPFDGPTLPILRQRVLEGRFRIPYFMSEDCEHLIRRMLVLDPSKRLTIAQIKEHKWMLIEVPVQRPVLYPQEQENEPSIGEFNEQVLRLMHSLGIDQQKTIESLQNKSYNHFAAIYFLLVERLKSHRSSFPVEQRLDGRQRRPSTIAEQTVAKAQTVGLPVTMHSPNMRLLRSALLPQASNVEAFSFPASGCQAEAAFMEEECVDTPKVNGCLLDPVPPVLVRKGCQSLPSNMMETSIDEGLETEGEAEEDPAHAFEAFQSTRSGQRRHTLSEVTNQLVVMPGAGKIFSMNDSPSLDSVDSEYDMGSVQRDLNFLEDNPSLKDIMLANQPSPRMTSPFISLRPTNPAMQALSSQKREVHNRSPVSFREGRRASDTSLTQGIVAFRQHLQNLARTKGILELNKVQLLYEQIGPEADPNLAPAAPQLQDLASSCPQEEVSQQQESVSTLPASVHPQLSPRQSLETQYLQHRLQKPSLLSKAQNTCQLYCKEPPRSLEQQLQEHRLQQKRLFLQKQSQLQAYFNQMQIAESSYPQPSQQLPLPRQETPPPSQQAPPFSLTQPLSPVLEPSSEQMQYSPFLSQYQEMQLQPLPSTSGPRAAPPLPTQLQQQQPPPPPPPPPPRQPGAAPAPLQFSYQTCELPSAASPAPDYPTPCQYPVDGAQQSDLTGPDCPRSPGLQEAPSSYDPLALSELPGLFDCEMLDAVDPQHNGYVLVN
The target is the same in test [19]. The note with it: at 1 µM.
For test [20], the target named is T3, Serine/threonine-protein kinase TBK1 (Homo sapiens) (UniProt Q9UHD2).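 Further: values are the mean TBK1 inhibition, taken from the GSK PKIS screening data.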
T3 sequence (whole entry): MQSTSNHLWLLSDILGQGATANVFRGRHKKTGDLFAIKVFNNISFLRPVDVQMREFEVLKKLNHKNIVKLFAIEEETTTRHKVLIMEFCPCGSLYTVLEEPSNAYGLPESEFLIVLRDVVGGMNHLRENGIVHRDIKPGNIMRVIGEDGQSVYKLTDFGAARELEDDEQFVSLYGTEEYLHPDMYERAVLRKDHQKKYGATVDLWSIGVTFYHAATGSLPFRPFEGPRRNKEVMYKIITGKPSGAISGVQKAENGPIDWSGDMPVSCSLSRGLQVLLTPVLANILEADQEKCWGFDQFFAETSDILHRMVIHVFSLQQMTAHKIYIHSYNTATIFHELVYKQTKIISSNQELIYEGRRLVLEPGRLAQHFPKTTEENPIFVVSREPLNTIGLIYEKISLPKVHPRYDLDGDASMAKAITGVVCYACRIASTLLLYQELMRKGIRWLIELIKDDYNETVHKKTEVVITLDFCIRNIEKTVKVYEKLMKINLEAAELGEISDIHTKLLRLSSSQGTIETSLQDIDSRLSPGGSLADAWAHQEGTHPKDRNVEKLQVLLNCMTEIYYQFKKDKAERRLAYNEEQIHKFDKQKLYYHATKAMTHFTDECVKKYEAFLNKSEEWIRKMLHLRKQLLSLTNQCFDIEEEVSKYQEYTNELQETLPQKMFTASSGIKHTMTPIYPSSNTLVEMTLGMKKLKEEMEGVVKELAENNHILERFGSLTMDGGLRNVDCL
The note with it: at 0.1 µM.

Phosphorylase b kinase gamma catalytic chain, skeletal muscle/heart isoform (Homo sapiens), sequence (Q16816 whole entry, looked up, canonical isoform): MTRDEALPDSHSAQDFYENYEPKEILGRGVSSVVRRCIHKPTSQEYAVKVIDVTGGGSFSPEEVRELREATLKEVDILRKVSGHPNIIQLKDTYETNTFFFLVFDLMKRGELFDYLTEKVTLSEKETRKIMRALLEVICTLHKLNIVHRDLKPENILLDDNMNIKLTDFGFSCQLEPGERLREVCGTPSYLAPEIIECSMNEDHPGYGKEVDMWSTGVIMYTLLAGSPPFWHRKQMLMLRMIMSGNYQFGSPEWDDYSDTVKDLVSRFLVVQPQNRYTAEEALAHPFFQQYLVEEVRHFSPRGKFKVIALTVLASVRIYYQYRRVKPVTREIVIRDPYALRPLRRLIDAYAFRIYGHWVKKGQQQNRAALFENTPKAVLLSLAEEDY
Serine/threonine-protein kinase MARK2 (Homo sapiens), sequence (Q7KZI7 whole entry, the tested form may be a part): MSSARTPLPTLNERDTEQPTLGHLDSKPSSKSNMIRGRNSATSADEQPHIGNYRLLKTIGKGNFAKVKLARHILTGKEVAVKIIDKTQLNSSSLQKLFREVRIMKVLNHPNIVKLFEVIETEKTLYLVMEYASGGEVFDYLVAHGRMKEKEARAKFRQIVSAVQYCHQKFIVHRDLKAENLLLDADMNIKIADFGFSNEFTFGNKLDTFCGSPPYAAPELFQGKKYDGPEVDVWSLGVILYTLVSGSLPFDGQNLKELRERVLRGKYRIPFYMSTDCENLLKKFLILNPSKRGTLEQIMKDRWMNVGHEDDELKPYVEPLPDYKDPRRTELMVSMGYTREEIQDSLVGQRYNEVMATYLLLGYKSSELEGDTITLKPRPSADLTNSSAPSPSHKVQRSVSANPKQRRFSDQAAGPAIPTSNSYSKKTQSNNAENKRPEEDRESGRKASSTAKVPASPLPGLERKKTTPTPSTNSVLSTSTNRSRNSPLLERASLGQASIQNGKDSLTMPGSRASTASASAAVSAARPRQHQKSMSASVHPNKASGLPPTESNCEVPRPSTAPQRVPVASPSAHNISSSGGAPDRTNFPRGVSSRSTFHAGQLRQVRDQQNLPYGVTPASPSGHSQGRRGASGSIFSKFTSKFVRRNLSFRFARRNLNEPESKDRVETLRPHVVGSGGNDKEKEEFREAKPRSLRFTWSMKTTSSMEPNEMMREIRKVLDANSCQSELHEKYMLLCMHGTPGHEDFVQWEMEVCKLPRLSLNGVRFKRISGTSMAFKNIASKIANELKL
Serine/threonine-protein kinase pim-2 (Homo sapiens), sequence (Q9P1W9 whole entry, looked up): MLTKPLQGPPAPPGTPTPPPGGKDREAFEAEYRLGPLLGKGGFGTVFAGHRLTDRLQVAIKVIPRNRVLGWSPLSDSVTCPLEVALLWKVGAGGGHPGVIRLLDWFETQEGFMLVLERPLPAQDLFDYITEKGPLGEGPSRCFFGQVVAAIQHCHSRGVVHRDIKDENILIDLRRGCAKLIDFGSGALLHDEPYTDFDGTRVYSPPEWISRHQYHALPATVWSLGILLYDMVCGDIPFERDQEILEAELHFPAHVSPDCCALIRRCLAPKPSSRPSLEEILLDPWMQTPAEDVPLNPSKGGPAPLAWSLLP
Serine/threonine-protein kinase pim-1 (Homo sapiens), sequence (P11309 whole entry, looked up): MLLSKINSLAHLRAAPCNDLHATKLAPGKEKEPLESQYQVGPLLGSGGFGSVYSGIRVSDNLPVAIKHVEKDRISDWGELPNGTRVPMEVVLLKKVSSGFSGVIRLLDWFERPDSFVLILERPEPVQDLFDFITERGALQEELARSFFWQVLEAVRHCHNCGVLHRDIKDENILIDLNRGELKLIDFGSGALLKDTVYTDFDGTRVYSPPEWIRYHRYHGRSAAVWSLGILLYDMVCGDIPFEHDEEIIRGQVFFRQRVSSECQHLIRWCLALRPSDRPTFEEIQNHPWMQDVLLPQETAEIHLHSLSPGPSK
PAS domain-containing serine/threonine-protein kinase (Homo sapiens), sequence (Q96RG2 whole entry, the tested form may be a part): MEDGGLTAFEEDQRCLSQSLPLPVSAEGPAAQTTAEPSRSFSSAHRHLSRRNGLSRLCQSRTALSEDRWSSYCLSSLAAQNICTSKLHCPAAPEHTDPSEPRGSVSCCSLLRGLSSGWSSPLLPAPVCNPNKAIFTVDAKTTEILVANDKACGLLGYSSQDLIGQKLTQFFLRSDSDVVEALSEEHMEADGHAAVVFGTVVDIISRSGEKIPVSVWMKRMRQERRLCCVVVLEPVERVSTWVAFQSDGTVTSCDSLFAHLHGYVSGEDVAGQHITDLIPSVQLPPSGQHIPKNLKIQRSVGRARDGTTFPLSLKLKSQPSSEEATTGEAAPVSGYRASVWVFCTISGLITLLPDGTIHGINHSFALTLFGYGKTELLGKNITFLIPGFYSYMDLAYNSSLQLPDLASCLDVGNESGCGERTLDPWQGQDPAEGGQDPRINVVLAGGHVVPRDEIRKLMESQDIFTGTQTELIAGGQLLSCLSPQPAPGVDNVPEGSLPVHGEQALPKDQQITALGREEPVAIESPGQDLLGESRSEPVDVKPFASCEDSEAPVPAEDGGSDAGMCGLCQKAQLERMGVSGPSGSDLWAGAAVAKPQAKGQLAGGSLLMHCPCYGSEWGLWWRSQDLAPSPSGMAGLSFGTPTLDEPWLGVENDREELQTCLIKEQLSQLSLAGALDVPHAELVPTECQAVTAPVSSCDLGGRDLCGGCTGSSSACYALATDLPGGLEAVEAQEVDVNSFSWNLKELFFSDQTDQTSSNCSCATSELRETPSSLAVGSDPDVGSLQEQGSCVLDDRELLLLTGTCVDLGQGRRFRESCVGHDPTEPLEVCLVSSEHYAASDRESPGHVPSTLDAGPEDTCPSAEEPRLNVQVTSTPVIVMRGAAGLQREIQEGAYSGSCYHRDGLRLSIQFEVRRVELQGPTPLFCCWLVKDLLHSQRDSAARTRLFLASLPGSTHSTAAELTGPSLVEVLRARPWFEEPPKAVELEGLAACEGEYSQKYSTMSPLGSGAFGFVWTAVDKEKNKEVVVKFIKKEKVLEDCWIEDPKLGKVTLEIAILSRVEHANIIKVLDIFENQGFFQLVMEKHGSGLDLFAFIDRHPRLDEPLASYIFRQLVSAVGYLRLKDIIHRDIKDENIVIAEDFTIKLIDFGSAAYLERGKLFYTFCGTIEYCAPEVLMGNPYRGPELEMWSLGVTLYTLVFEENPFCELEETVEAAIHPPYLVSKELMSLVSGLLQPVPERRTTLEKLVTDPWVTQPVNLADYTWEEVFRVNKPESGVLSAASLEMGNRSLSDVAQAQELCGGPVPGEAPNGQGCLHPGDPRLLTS

Regarding `CCc1cccc(NC(=O)Nc2ccc(Oc3ccc4nc(NC(=O)OC)[nH]c4c3)cc2)c1`, the inhibition in [1] was -0.89%; in test [2], 1.41%; in [3], 1.44%; in test [4], -0.84%; in [5], 2.94%; in [6], 3.07%. In addition, the inhibition in test [7] is 3.57%; in test [8], 1.27%; in [9], 0.49%; in test [10], -0.87%; in [11], -0.24%; in test [12], 1.1%. The inhibition came to 3.52% in [13]; 0.32% in test [14]; 0.96% in test [15]; 2.06% in test [16]; 2.27% in [17]; 1.99% in test [18]. The inhibition stood at 0.48% in test [19] and 0.31% in test [20].

Consider `CCn1c(-c2nonc2N)nc2cnc(Oc3cccc(NC(=O)c4ccc(OCCN5CCOCC5)cc4)c3)cc21`, for which the inhibition was 11% in test [1]; -1.22% in test [2]; -0.7% in test [3]; -3.59% in test [4]; 6.37% in [5]; 3.34% in [6]. Besides, the inhibition in [7] was 1.77%; in [8], 0.47%; in test [9], 10.4%; in test [10] it was -0.49%; in test [11], 0.68%; in [12] it was -1.8%. In addition, the inhibition amounted to 2.09% in test [13]; 0.82% in [14]; 1.44% in [15]; 4.8% in test [16]; 10.1% in [17]; 8.55% in [18]. Besides, the values for the inhibition in test [19] and in [20] were 13.8% and 0.71%, respectively.

For `CC(C)=Cc1cccc2c1/C(=N/Nc1ccc(S(N)(=O)=O)cc1)C(=O)N2`, the inhibition was 14.2% in [1]; 0.93% in [2]; 1.77% in test [3]; 0.64% in test [4]; 26.6% in test [5]; 1.74% in [6]. Besides, the inhibition was determined as 8.45% in test [7]; 1.05% in [8]; 1.77% in test [9]; 0.72% in test [10]; 0.68% in test [11]; 1.74% in test [12]. For the same compound, the inhibition turned out to be 3.98% in test [13]; 0.48% in [14]; 2.48% in test [15]; 3.24% in test [16]; 11.2% in [17]; 4.69% in test [18]. The inhibition in test [19] was determined as 15.5%; in [20], 3.78%.

On to `COc1ccc(-c2ccncc2)cc1C(N)=O`, for which the inhibition in [1] is 0.17%; in test [2] it was -0.78%; in test [3], -0.33%; in [4] it was 2.55%; in test [5], 3.87%; in [6], 5.73%. Also, the inhibition was 5.45% in test [7]; 0.06% in [8]; 2.13% in test [9]; -0.49% in test [10]; -0.52% in test [11]; -0.49% in test [12]. Besides, the inhibition came out at 3.33% in [13]; 1.23% in [14]; 1.1% in test [15]; 3.59% in test [16]; 9.53% in [17]; 3.27% in test [18]. For the same compound, the inhibition in [19] turned out to be 4.53%; in [20], 2.55%.

On to `CC1=C(C(=O)Nc2ccc3[nH]ncc3c2)C(c2ccc3ccccc3c2)CC(=O)N1` (stereo not given), for which the inhibition in test [1] was 0.34%; in test [2], -0.4%; in test [3], -1.53%; in test [4] it was 2.21%; in [5], 1.29%; in test [6] it was 2.37%. The inhibition in [7] is 1.22%; in [8], 0.24%; in test [9] it was -0.93%; in [10], 0.51%; in test [11], 0.77%; in test [12] it was -0.19%. For the same compound, the inhibition came out at 0.74% in test [13]; 0.65% in test [14]; 1.3% in test [15]; 4.02% in test [16]; 1.28% in [17]; 5.77% in [18]. Also, the inhibition is 4.09% in [19] and -1.92% in test [20].

Consider `CCn1c(-c2nonc2N)nc2cncc(C(=O)N3CC[C@H](N)C3)c21`, for which the inhibition turned out to be 7.14% in [1]; 0.29% in test [2]; 22.9% in test [3]; 6.12% in test [4]; 6.32% in test [5]; 6.67% in [6]. The inhibition was found to be 5.58% in [7]; 74.1% in [8]; 94.2% in test [9]; 9.73% in [10]; 48.2% in test [11]; 51.5% in [12]. For the same compound, the inhibition in test [13] is 78.9%; in test [14] it was 1.81%; in test [15], 2.26%; in test [16] it was 5.73%; in [17], 9.11%; in test [18], 4.34%. Also, the inhibition in [19] was found to be 10.1%; in [20] it was 3.11%.

In the case of `COc1cc2ncn(-c3cc(O[C@H](C)c4ccccc4Cl)c(C(N)=O)s3)c2cc1OC`, the inhibition in test [1] was 17.8%; in test [2], 1.62%; in test [3], 5.27%; in test [4], 3.66%; in test [5] it was 6.72%; in test [6] it was 6.57%. Further, the inhibition in test [7] was 12.9%; in [8] it was 1.15%; in test [9], 3.93%; in [10] it was 0.26%; in test [11], 0.96%; in [12] it was 2.36%. For the same compound, the inhibition is 12.4% in [13]; 2.09% in test [14]; 4.22% in test [15]; 12.6% in test [16]; 53.1% in [17]; 10.9% in test [18]. Further, the figures for the inhibition in test [19] and in test [20] were 24.8% and 3.11%, respectively.
